In the supplement of paper PMC9948646:

test system: gramicidin D channels in DC22:1PC lipid vesicles (bilayer-modifying potency); experiment: initial Tl+ fluorescence quench rate relative to no-drug control (NormRate, gramicidin monomer-dimer shift) (ratio (fold of control)); higher = stronger bilayer-modifying effect (equilibrium shifted toward conducting dimers), active = 1.5 or more; details: 10 µM; lipid concentration 50 µM; temperature: 25 °C
Description: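 Stopped-flow fluorescence quench assay: ANTS-loaded DC22:1PC large unilamellar vesicles doped with gramicidin D (1:2000), 50 µM lipid, equilibrated 10 min with 10 µM drug (0.1% DMSO), mixed with Tl+ quench buffer at 25°C. Initial quench rate (Tl+ influx) was fitted with a modified stretched exponential and normalised to the no-drug control rate (NormRate); duplicates from two independent LUV preparations (triplicates for 7 drugs).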

Compound | initial Tl+ fluorescence quench rate
O=C(NCCc1c[nH]c2ccccc12)c1cc2ccccc2oc1=O | 1.95 (active)
O=C(Nc1cccnc1)c1c(O)c2cccc3c2n(c1=O)CC3 | 1.07 (inactive)
Nc1ncnc2[nH]nc(Cc3cccc4ccccc34)c12 | 1.15 (inactive)
O=C(NCCc1ccccc1)c1cc(-c2cccnc2)cnc1NCC1CC1 | 2 (active)
COc1ccc2nc(C)cc(OCC(=O)NCc3ccccc3)c2c1 | 1.06 (inactive)
COc1ccc(Cn2cnc3c(-c4ccco4)nc(Cl)nc32)cc1 | 1.59 (active)
CO[C@@H](C(=O)N1Cc2[nH]nc(NC(=O)c3ccc(N4CCN(C)CC4)cc3)c2C1)c1ccccc1 | 1.2 (inactive)
Cc1cc(C)c2cc(C(=O)NC3CCCCCCC3)[nH]c2c1 | 1.78 (active)
CC(C)(C)c1cc(C(=O)N2CCN(c3nccnc3C#N)CC2)n(Cc2ccccc2)n1 | 1.21 (inactive)
CC(=O)NC[C@H]1CN(c2ccc(N3CCSCC3)c(F)c2)C(=O)O1 | 1.09 (inactive)
O=C(C1CCCCC1)N1CC(=O)N2CCc3ccccc3[C@@H]2C1 | 1.04 (inactive)
CCOc1ccc(-c2nc(CNCCc3ccc(F)cc3)cs2)cc1 | 1.44 (inactive)
CC(=O)Nc1ccc(NC(=O)c2cc(-c3cc(Cl)ccc3O)[nH]n2)cc1 | 1.06 (inactive)
O=C(Nc1nnc(S)s1)c1cc(Br)ccc1Cl | 1.2 (inactive)
COc1ccc(-c2cncc3ccc(C(=O)NCCCn4ccnc4)nc23)cc1 | 1.03 (inactive)
CC(C)(C)C(=O)N(CCCCCCN1C[C@H](O)[C@@H](O)[C@H](O)[C@H]1CO)C1CCCCCC1 | 1.15 (inactive)
